Results taken from PubChem BioAssay (EPA / NIEHS).
Records with an inconclusive call do not appear. The source made the active and inactive calls. Rule for the calls: active = hit-call score of the fitted dose curve at least 0.9, where 1 is the maximum; inconclusive = response in the unintended direction; inactive = score below 0.9.

Legend:
[1] = VALA_TUBHUV_Agonist_TubuleLength: VALA Sciences human Umbilical Vein Endothelial Tubule Formation (TUBHUV) Agonism Assay (AID 2284337)
Method in brief: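 HUVEC co-cultured with fibroblasts (1:3) 3 days in 10 ng/ml VEGF, then 3 days with compound plus VEGF; 0.1 % DMSO neutral control. Fixed, nuclear and CD31 stained; tubule length by fluorescence imaging.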

[2] = VALA_TUBIPS_Agonist_CellCount: Viability Assessment in the VALA Sciences human iPS-derived Endothelial Tubule Formation (TUBIPS) Agonism Assay (AID 2284338)
[3] = CCTE_Mundy_HCI_iCellGluta_NOG_NeuronCount: CCTE's Neurite Outgrowth Assay in iCellGluta cells for Neuron Count, Mundy Lab (AID 2284340);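 note: cells fixed about 48 h after compound addition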
Method in brief: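 Neuron count read by automated high-content imaging of Hoechst 33342 and betaIII-tubulin/Alexa Fluor-488 labelling in human iPSC glutamatergic neurons. Activity fitted relative to DMSO.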

[4] = CCTE_Mundy_HCI_iCellGluta_NOG_NeuriteCount: CCTE's Neurite Outgrowth Assay in iCellGluta cells for Neurite Count, Mundy Lab (AID 2284342);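 note: chemical exposure about 48 hours starting 2 hours after plating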

SMILES | AC50 [1] | AC50 [2] | outcome [3] | outcome [4]
CCCCCCCCOC(=O)c1cc(O)c(O)c(O)c1 | 50 µM (active) | 24.2 µM (active) |  | 
O=C1O[C@H]([C@@H](O)CO)C(O)=C1O |  |  | inactive | inactive
